Results filed as inconclusive are left out. Active and inactive are the calls of the source. Unless noted, the call rests on the fitted dose curve.
Columns and labels:
[1] = qHTS for Inhibitors of the Functional Ribonucleoprotein Complex (vRNP) of Lassa (LASV) Arenavirus: LASV Primary Screen - GLuc reporter signal (AID 1347082; calls by dose curve; tested in HEK293 reporter line; further: nearly all actives have a fitted effect of over 60% in size)
[2] = qHTS for Inhibitors of the Functional Ribonucleoprotein Complex (vRNP) of Lassa (LASV) Arenavirus: Viability assay - alamar blue signal for LASV Primary Screen (AID 1347083; calls by dose curve; tested in HEK293 reporter line; further: nearly all actives have a fitted effect of over 80% in size)
[3] = qHTS for Inhibitors of the Functional Ribonucleoprotein Complex (vRNP) of Lymphocytic Choriomeningitis Arenaviruses (LCMV): Viability assay - alamar blue signal for LCMV Primary Screen (AID 1347085; calls by dose curve; tested in HEK293 reporter line; further: nearly all actives have a fitted effect of over 80% in size)
[4] = biological target: Nucleoprotein (Lymphocytic choriomeningitis virus (strain Armstrong)) (UniProt P09992); assay: qHTS for Inhibitors of the Functional Ribonucleoprotein Complex (vRNP) of Lymphocytic Choriomeningitis Arenaviruses (LCMV): LCMV Primary Screen - GLuc reporter signal (AID 1347086); further: nearly all actives have a fitted effect of over 70% in size
Sequence of Nucleoprotein (Lymphocytic choriomeningitis virus (strain Armstrong)) (P09992 whole entry, looked up): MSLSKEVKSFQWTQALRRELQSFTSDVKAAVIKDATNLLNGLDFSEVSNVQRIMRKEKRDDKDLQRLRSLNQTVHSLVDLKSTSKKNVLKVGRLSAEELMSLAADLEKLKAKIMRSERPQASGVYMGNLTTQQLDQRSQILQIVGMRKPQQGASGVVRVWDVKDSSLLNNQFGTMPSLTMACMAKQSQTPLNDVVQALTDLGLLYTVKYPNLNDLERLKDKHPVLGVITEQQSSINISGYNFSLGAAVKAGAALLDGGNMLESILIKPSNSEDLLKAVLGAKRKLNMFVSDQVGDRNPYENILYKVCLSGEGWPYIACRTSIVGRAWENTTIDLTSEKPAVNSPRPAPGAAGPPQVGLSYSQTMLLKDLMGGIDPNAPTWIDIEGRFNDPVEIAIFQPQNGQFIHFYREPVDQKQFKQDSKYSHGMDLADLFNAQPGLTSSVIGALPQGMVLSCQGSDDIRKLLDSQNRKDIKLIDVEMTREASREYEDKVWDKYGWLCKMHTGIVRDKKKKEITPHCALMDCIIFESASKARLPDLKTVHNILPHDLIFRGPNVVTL

Measured: Potency
Further: series mostly up to about 57 µM.

NC(CSCC(=O)O)C(=O)O (stereo unspecified)
inactive: [1] | [2] | [3] | [4]

CCN1C(=O)c2ccccc2C1Nc1ccc(OCCN2CCCCC2)cc1 (stereo unspecified)
inactive: [1] | [2] | [3] | [4]

N=C(N)c1ccc2cc(OC(=O)c3ccc(N=C(N)N)cc3)ccc2c1
inactive: [1] | [2] | [3] | [4]

O=C(c1cc(O)c(O)c(O)c1)c1ccc(O)c(O)c1O
inactive: [1] | [2] | [3] | [4]

OCC(O)CS (stereo unspecified)
inactive: [1] | [2] | [3] | [4]

CC(C)OC(=O)c1cc2c(OCC(O)CNC(C)(C)C)cccc2[nH]1 (stereo unspecified)
inactive: [1] | [2] | [3] | [4]

Cc1c(N)cccc1C(F)(F)F
inactive: [1] | [2] | [3] | [4]

CC(=O)Nc1ccc(S(=O)(=O)Nc2ccc([N+](=O)[O-])cc2)cc1
inactive: [1] | [2] | [3] | [4]

CC(C)(C)C(=O)NCCCC(=O)O
inactive: [1] | [2] | [3] | [4]

O=C(Cn1ccnc1[N+](=O)[O-])NCCO
inactive: [1] | [2] | [3] | [4]

C[C@]12CCC(=O)C=C1CC[C@@H]1[C@@H]2C(=O)C[C@@]2(C)[C@H]1CC[C@]2(O)C(=O)CO
inactive: [1] | [2] | [3] | [4]

CCC(C(=O)OCCOCCN(CC)CC)c1ccccc1 (stereo unspecified)
inactive: [1] | [2] | [3] | [4]

CC(C)(C)c1ccc(C(=O)CCCN2CCC(OC(c3ccccc3)c3ccccc3)CC2)cc1
inactive: [1] | [2] | [3] | [4]

CCCCC(=O)O[C@]1(C(=O)CO)[C@@H](C)C[C@H]2[C@@H]3CCC4=CC(=O)C=C[C@]4(C)[C@@]3(F)[C@@H](O)C[C@@]21C
inactive: [1] | [2] | [3] | [4]

CC(=O)N1C[C@H](O)C[C@H]1C(=O)O
inactive: [1] | [2] | [3] | [4]

O=C(c1ccc(F)cc1)C1CCN(CCn2c(=S)[nH]c3ccccc3c2=O)CC1
inactive: [1] | [2] | [3] | [4]

CCCCNc1c(C(=O)OCC)c(C)nc2c1cnn2CC
inactive: [1] | [2] | [3] | [4]

C[C@]12CCC(=O)C=C1CC[C@@H]1[C@@H]2CC[C@@]2(C)[C@H]1CC[C@]2(O)C(=O)CO
inactive: [1] | [2] | [3] | [4]

NNc1nnc(NN)c2ccccc12
inactive: [1] | [2] | [3] | [4]

Oc1ccc(Cl)cc1Cc1cc(Cl)ccc1O
inactive: [1] | [2] | [3] | [4]

CN1CCC(=C2c3ccccc3Sc3ccccc32)CC1
inactive: [1] | [2] | [3] | [4]

CN1CCC(=C2c3ccccc3CCc3sccc32)CC1
inactive: [1] | [2] | [3] | [4]

C[C@H]1C[C@H]2[C@@H]3CCC4=CC(=O)C=C[C@]4(C)[C@H]3C(=O)C[C@]2(C)[C@@]1(O)C(=O)CO
inactive: [1] | [2] | [3] | [4]

OC[C@H]1O[C@@H](OCCc2ccc(O)cc2)[C@H](O)[C@@H](O)[C@H]1O
inactive: [1] | [2] | [3] | [4]

C[C@H]1NCc2cc(-c3ccc4c(=O)c(C(=O)O)cn(C5CC5)c4c3OC(F)F)ccc21
inactive: [1] | [2] | [3] | [4]

CC(C)NCC(O)COc1ccc(COCCOC(C)C)cc1 (stereo unspecified)
inactive: [1] | [2] | [3] | [4]

O=C(O)/C=C/c1ccc(Cn2ccnc2)cc1
inactive: [1] | [2] | [3] | [4]

CC(=O)Nc1ccc(OCCOCCOc2ccc(NC(C)=O)cc2)cc1
inactive: [1] | [2] | [3] | [4]

COc1ccc2[nH]c(S(=O)Cc3ncc(C)c(OC)c3C)nc2n1 (stereo unspecified)
inactive: [1] | [2] | [3] | [4]

CCCCCC(N)=O
inactive: [1] | [2] | [3] | [4]

NCC1CCC(C(=O)Oc2ccc(CCC(=O)O)cc2)CC1 (stereo unspecified)
inactive: [1] | [2] | [3] | [4]

Cc1ncc(CSSCc2cnc(C)c(O)c2CO)c(CO)c1O
inactive: [1] | [2] | [3] | [4]

OCc1cc(C(O)CNCCCCCCOCCCCc2ccccc2)ccc1O (stereo unspecified)
inactive: [1] | [2] | [3] | [4]

Oc1c(I)cc(Cl)c2cccnc12
inactive: [1] | [2] | [3] | [4]

CN1CCN(CCCN2c3ccccc3Sc3ccc(S(=O)(=O)N(C)C)cc32)CC1
inactive: [1] | [2] | [3] | [4]

CCCCC1(COC(=O)CCC(=O)O)C(=O)N(c2ccccc2)N(c2ccccc2)C1=O
inactive: [1] | [2] | [3] | [4]

CCC1(c2cnc[nH]2)Cc2ccccc2C1
inactive: [1] | [2] | [3] | [4]

CCCCN(CCCC)CCC(O)c1cc2c(Cl)cc(Cl)cc2c2cc(C(F)(F)F)ccc12 (stereo unspecified)
inactive: [1] | [2] | [3] | [4]

Clc1ccc(C(Cn2ccnc2)OCc2ccc(Sc3ccccc3)cc2)c(Cl)c1 (stereo unspecified)
inactive: [1] | [2] | [3] | [4]

N[C@H](C(=O)O)[C@@H](O)c1ccc(O)c(O)c1
inactive: [1] | [2] | [3] | [4]

O=C(Nc1ccccc1)OCC(CN1CCCCC1)OC(=O)Nc1ccccc1 (stereo unspecified)
inactive: [1] | [2] | [3] | [4]

CN(C)CCCN1c2ccccc2Sc2ccc(C(F)(F)F)cc21
inactive: [1] | [2] | [3] | [4]

CN(C)CCOC(c1ccccc1)c1ccccc1
inactive: [1] | [2] | [3] | [4]

COc1ccccc1N1CCN(CC(O)COc2cccc3ccccc23)CC1 (stereo unspecified)
inactive: [1] | [2] | [3] | [4]

O=c1cc(CO)occ1O
inactive: [1] | [2] | [3] | [4]

C[C@@H]1C[C@H]2[C@@H]3C[C@H](F)C4=CC(=O)C(Cl)=C[C@]4(C)[C@@]3(F)[C@@H](O)C[C@]2(C)[C@@]1(O)C(=O)CO
inactive: [1] | [2] | [3] | [4]

CCN(CC)CC1CCCCN1CC(=O)N1c2ccccc2C(=O)Nc2cccnc21 (stereo unspecified)
inactive: [1] | [2] | [3] | [4]

CC(=O)O[C@]1(C(C)=O)CC[C@H]2[C@@H]3C=C(Cl)C4=CC(=O)CC[C@]4(C)[C@H]3CC[C@@]21C
inactive: [1] | [2] | [3] | [4]

O=C1O[C@H]([C@@H](O)CO)C(O)=C1O
inactive: [1] | [2] | [3] | [4]

Cc1cc(C(C)(C)C)c(O)c(C(C)(C)C)c1
inactive: [1] | [2] | [3] | [4]

CC(C)(C)CC(=O)OCC(=O)[C@@]1(O)CC[C@H]2[C@@H]3CCC4=CC(=O)C=C[C@]4(C)[C@H]3[C@@H](O)C[C@@]21C
inactive: [1] | [2] | [3] | [4]

COc1ccc(CCC(C)=O)cc1
inactive: [1] | [2] | [3] | [4]

NCc1ccccc1Sc1ccccc1CO
inactive: [1] | [2] | [3] | [4]

O=C(OCc1ccccc1)c1ccc(O)cc1
inactive: [1] | [2] | [3] | [4]

CC1(C)O[C@@H]2C[C@H]3[C@@H]4C[C@H](F)C5=CC(=O)C=C[C@]5(C)[C@H]4[C@@H](O)C[C@]3(C)[C@]2(C(=O)CO)O1
inactive: [1] | [2] | [3] | [4]

CC1(C)OC[C@@H](COC(=O)CCc2ccc(OC[C@@H](O)CNCCNC(=O)N3CCOCC3)cc2)O1
inactive: [1] | [2] | [3] | [4]

Nc1ccc(C(=O)NCC(=O)O)cc1
inactive: [1] | [2] | [3] | [4]

Cc1ccc(N(CC2=NCCN2)c2cccc(O)c2)cc1
inactive: [1] | [2] | [3] | [4]

CCCc1cc(C(N)=S)ccn1
inactive: [1] | [2] | [3] | [4]

O=C1Nc2ccccc2C1(c1ccc(O)cc1)c1ccc(O)cc1
inactive: [1] | [2] | [3] | [4]

O=C1Cc2cc(Cl)ccc2N1
inactive: [1] | [2] | [3] | [4]

C[N+](C)(C)CCCCCCCCCC[N+](C)(C)C
inactive: [1] | [2] | [3] | [4]

O=c1oc2c(O)c(O)cc3c(=O)oc4c(O)c(O)cc1c4c23
inactive: [1] | [2] | [3] | [4]

CN(C)CCCN1c2ccccc2Sc2ccccc21
inactive: [1] | [2] | [3] | [4]

COC(=O)[C@@H](N)Cc1ccc(O)c(O)c1
inactive: [1] | [2] | [3] | [4]

Cc1nnc(C(=O)NC(C)(C)c2nc(C(=O)NCc3ccc(F)cc3)c(O)c(=O)n2C)o1
inactive: [1] | [2] | [3] | [4]

O=C(O)c1cn(-c2ccc(F)cc2)c2cc(N3CCNCC3)c(F)cc2c1=O
inactive: [1] | [2] | [3] | [4]

NS(=O)(=O)c1cc2c(cc1Cl)NC(CSCc1ccccc1)=NS2(=O)=O
inactive: [1] | [2] | [3] | [4]

Cc1ccc(C(=O)Oc2ccc(C(O)CNC(C)(C)C)cc2OC(=O)c2ccc(C)cc2)cc1 (stereo unspecified)
inactive: [1] | [2] | [3] | [4]

CCN(CCCc1ccccc1)CCCc1ccccc1
inactive: [1] | [2] | [3] | [4]

CC1=C(C(=O)OC(C)C)C(c2cccc([N+](=O)[O-])c2)C(C(=O)OC2CN(C(c3ccccc3)c3ccccc3)C2)=C(N)N1 (stereo unspecified)
inactive: [1] | [2] | [3] | [4]

CC(=O)Oc1c(C)c(C)c2c(c1C)CC[C@@](C)(CCC[C@H](C)CCC[C@H](C)CCCC(C)C)O2
inactive: [1] | [2] | [3] | [4]

CN1[C@@H]2CC[C@H]1CC(NC(=O)n1c(=O)[nH]c3ccccc31)C2 (stereo partly specified)
inactive: [1] | [2] | [3] | [4]

CC(=O)Oc1ccc(C2(c3ccc(OC(C)=O)cc3)C(=O)Nc3ccccc32)cc1
inactive: [1] | [2] | [3] | [4]

— PubChem BioAssay (NCATS)
